This is an account of results in PubChem BioAssay (NCATS).

Each structure is given as a SMILES string. Records with an inconclusive call do not appear. Calls of active or inactive are those of the source. The call rests on the fitted dose curve; in most records, active means well fitted inhibition curve with a large enough effect; inconclusive means small, poorly fitted or top-dose-only effect; inactive means flat fitted curve, though single readings scatter.

Holding throughout (assay): qHTS profiling for inhibitors of Plasmodium falciparum proliferation (AID 504749); further: nearly all actives have a fitted effect of over 60% in size
Holding throughout (settings): P. falciparum in erythrocytes, SYBR Green DNA, 72 h; series mostly up to 28.7 µM
In general terms: qHTS replaces the single test concentration by a dilution series.

One experiment concerns ATS95. A digest of the protocol:
(§1)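 Each compound contacts P. falciparum-infected red blood cells for 72 h at 37 C; lysis buffer (Tris, EDTA, saponin, Triton X, SYBR Green I) is added and fluorescence measured next morning; values normalized to controls.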

The test system of a further experiment is C2A. In a few lines:
as §1

In the next experiment the test system is CP185. In a few lines:
as §1

In a further experiment the test system is CP191. In a few lines: as §1
The next experiment has as its system CP192. In a few lines: as §1
The next experiment concerns CP194. In a few lines:
as §1

For another experiment, the system named is CP201. In a few lines: as §1
The next experiment deals with CP203. In a few lines:
as §1

In a further experiment the test system is CP211. A digest of the protocol: as §1
A further experiment relates to CP215. In a few lines:
as §1

In another experiment the test system is CP217. In a few lines: as §1
In a further experiment the test system is CP237. In a few lines:
as §1

The next experiment has as its system CP238. In a few lines:
as §1

A further experiment relates to CP247. A digest of the protocol:
as §1

The next experiment has as its system CP250. In a few lines:
as §1

Another experiment has as its system CP252. In a few lines: as §1
A further experiment concerns CP256. In a few lines: as §1
The next experiment concerns CP260. In a few lines: as §1
The subject of a further experiment is CP262. In a few lines:
as §1

The next experiment deals with CP265. In a few lines:
as §1
Potency means the concentration at half of the fitted maximal effect.

`CC(=O)N[C@@H](CCC(=O)O)C(=O)O`: the Potency result with ATS95, in the experiment with C2A, with CP185, with CP191, with CP192 and in the experiment with CP194 was “inactive” throughout. Also, the Potency entry with CP201, in the experiment on CP203, with CP211, in the experiment on CP215, with CP217 and with CP237 was “inactive” each time. Besides, the Potency entry in the experiment with CP238, in the experiment on CP247, in the experiment with CP250, with CP252, in the experiment on CP256 and in the experiment on CP260 was “inactive” throughout. In addition, the Potency entry in the experiment on CP262 and in the experiment on CP265 was “inactive” each time.

Regarding `CCCCNC(=O)NS(=O)(=O)c1ccc(N)cc1`, the Potency result with ATS95, with C2A, with CP185, in the experiment on CP191, in the experiment with CP192 and in the experiment on CP194 was “inactive” in each case. The Potency entry with CP201, in the experiment on CP203, in the experiment on CP211, with CP215, in the experiment with CP217 and with CP237 was “inactive” throughout. Further, the Potency entry with CP238, in the experiment on CP247, in the experiment on CP250, in the experiment with CP252, in the experiment on CP256 and with CP260 was “inactive” each time. In addition, the Potency entry with CP262 and in the experiment on CP265 was “inactive” throughout.

With `CCCCC(CC)COC(=O)c1ccc(N(C)C)cc1` (stereo not given), the Potency result in the experiment on ATS95, in the experiment on C2A, in the experiment on CP185, in the experiment with CP191, with CP192 and in the experiment on CP194 was “inactive” each time. For the same compound, the Potency entry with CP201, with CP203, in the experiment with CP211, in the experiment on CP215, in the experiment on CP217 and with CP237 was “inactive” in each case. The Potency result with CP238, in the experiment on CP247, in the experiment with CP250, in the experiment with CP252, with CP256 and in the experiment with CP260 was “inactive” in each case. Besides, the Potency result in the experiment with CP262 and with CP265 was “inactive” in each case.

As for `O=C(Nc1ncc([N+](=O)[O-])s1)c1cccs1`, the Potency result in the experiment with ATS95, in the experiment with C2A, with CP185, in the experiment with CP191, in the experiment with CP192 and in the experiment with CP194 was “inactive” in each case. The Potency result in the experiment on CP201, in the experiment on CP203, in the experiment with CP211, in the experiment with CP215, in the experiment with CP217 and in the experiment with CP237 was “inactive” throughout. Moreover, the Potency entry with CP238, in the experiment on CP247, with CP250, in the experiment with CP252, in the experiment on CP256 and in the experiment on CP260 was “inactive” each time. Besides, the Potency entry with CP262 and in the experiment with CP265 was “inactive” in each case.

For `O[C@@H](c1cc(C(F)(F)F)nc2c(C(F)(F)F)cccc12)[C@H]1CCCCN1`, the Potency in the experiment on ATS95 is 0.0282 µM (active); in the experiment on C2A, 0.0708 µM (active); in the experiment with CP185 it was 0.0794 µM (active); in the experiment with CP191 it was 0.0501 µM (active); in the experiment with CP192, 0.12 µM (active); with CP194, 0.213 µM (active). The Potency in the experiment on CP201 is 0.379 µM (active); with CP203, 0.0849 µM (active); in the experiment with CP211, 0.213 µM (active); in the experiment on CP215 it was 0.0953 µM (active); with CP217 it was 0.0398 µM (active); in the experiment with CP237, 0.0251 µM (active). Also, the Potency in the experiment on CP238 was 0.0447 µM (active); in the experiment on CP247 it was 0.0708 µM (active); with CP250, 0.0631 µM (active); with CP252 it was 0.0316 µM (active); in the experiment with CP256, 0.0631 µM (active); in the experiment on CP260, 0.0316 µM (active). In addition, the Potency in the experiment with CP262 is 0.19 µM (active); in the experiment on CP265, 0.0355 µM (active).

In the case of `CC(C)CCCC(C)N` (stereo not given), the Potency entry in the experiment with ATS95, in the experiment with C2A, with CP185, with CP191, in the experiment on CP192 and with CP194 was “inactive” each time. Also, the Potency entry in the experiment with CP201, with CP203, in the experiment with CP211, with CP215, with CP217 and in the experiment with CP237 was “inactive” in each case. Also, the Potency result with CP238, in the experiment with CP247, in the experiment with CP250, with CP252, in the experiment with CP256 and in the experiment on CP260 was “inactive” each time. The Potency entry in the experiment with CP262 and in the experiment on CP265 was “inactive” each time.

For `CCCN(CCC)S(=O)(=O)c1ccc(C(=O)O)cc1`, the Potency result in the experiment on ATS95, with C2A, with CP185, in the experiment on CP191, with CP192 and in the experiment with CP194 was “inactive” in each case. Further, the Potency entry in the experiment with CP201, in the experiment on CP203, in the experiment with CP211, in the experiment on CP215, with CP217 and in the experiment on CP237 was “inactive” in each case. In addition, the Potency entry in the experiment with CP238, in the experiment on CP247, in the experiment with CP250, in the experiment on CP252, with CP256 and in the experiment with CP260 was “inactive” each time. Moreover, the Potency result in the experiment with CP262 and with CP265 was “inactive” throughout.

For `CCN(CC)CCNc1ccc(CO)c2sc3ccccc3c(=O)c12`, the Potency in the experiment with ATS95 is 2 µM (active); in the experiment on C2A, 0.794 µM (active); in the experiment on CP185, 1 µM (active); in the experiment with CP191, 0.355 µM (active); with CP192, 1.69 µM (active); with CP194, 3.38 µM (active). For the same compound, the Potency in the experiment with CP201 is 7.57 µM (active); with CP203, 4.26 µM (active); in the experiment with CP211 it was 4.26 µM (active); in the experiment with CP215, 4.26 µM (active); with CP217, 2.82 µM (active); in the experiment with CP237 it was 0.891 µM (active). Further, the Potency was 1 µM (active) with CP238; 0.891 µM (active) in the experiment on CP247; 1 µM (active) with CP250; 0.562 µM (active) in the experiment on CP252; 1.78 µM (active) with CP256; 0.794 µM (active) in the experiment on CP260. Also, the Potency with CP265 is 1.58 µM (active). Also, the Potency entry in the experiment on CP262 was “inactive”.

Regarding `COc1ccc(-c2cc(C(F)F)nn2-c2ccc(S(N)(=O)=O)cc2)cc1F`, the Potency entry in the experiment with ATS95, with C2A, in the experiment with CP185, in the experiment with CP191, with CP192 and with CP194 was “inactive” throughout. The Potency entry in the experiment with CP201, in the experiment with CP203, in the experiment on CP211, in the experiment with CP215, in the experiment on CP217 and in the experiment on CP237 was “inactive” in each case. For the same compound, the Potency entry in the experiment on CP238, with CP247, in the experiment with CP250, in the experiment on CP252, in the experiment with CP256 and in the experiment with CP260 was “inactive” in each case. The Potency entry in the experiment with CP262 and in the experiment on CP265 was “inactive” in each case.

With `COc1cc(C(=O)NCc2ccc(OCCN(C)C)cc2)cc(OC)c1OC`, the Potency entry in the experiment with ATS95, with C2A, in the experiment on CP185, in the experiment with CP191, in the experiment with CP192 and with CP194 was “inactive” throughout. The Potency result with CP201, in the experiment on CP203, in the experiment on CP211, in the experiment with CP215, with CP217 and in the experiment with CP237 was “inactive” in each case. Besides, the Potency entry with CP238, in the experiment on CP247, with CP250, in the experiment on CP252, in the experiment with CP256 and in the experiment with CP260 was “inactive” throughout. Further, the Potency result with CP262 and in the experiment with CP265 was “inactive” in each case.

With `CCc1oc2ccccc2c1C(=O)c1cc(I)c(O)c(I)c1`, the Potency entry with ATS95, with C2A, in the experiment with CP185, in the experiment on CP191, in the experiment with CP192 and in the experiment on CP194 was “inactive” in each case. Moreover, the Potency result with CP201, in the experiment on CP203, in the experiment on CP211, in the experiment with CP215, in the experiment on CP217 and in the experiment on CP237 was “inactive” in each case. The Potency result in the experiment on CP238, in the experiment on CP247, in the experiment on CP250, in the experiment on CP252, with CP256 and in the experiment on CP260 was “inactive” each time. Further, the Potency result in the experiment with CP262 and in the experiment with CP265 was “inactive” throughout.

As for `O=C(O)Cc1csc(-c2ccc(Cl)cc2)n1`, the Potency result in the experiment on ATS95, with C2A, in the experiment with CP185, with CP191, in the experiment with CP192 and with CP194 was “inactive” throughout. In addition, the Potency result in the experiment on CP201, in the experiment with CP203, in the experiment with CP211, in the experiment on CP215, with CP217 and in the experiment on CP237 was “inactive” in each case. The Potency result in the experiment with CP238, in the experiment on CP247, with CP250, in the experiment with CP252, in the experiment with CP256 and with CP260 was “inactive” each time. Moreover, the Potency result in the experiment on CP262 and with CP265 was “inactive” throughout.

Consider `Cc1cc(C)cc(OCC2CNC(=O)O2)c1` (stereo not given), for which the Potency result in the experiment with ATS95, in the experiment with C2A, in the experiment on CP185, with CP191, in the experiment with CP192 and in the experiment on CP194 was “inactive” throughout. Also, the Potency entry in the experiment on CP201, in the experiment with CP203, with CP211, in the experiment on CP215, with CP217 and with CP237 was “inactive” throughout. In addition, the Potency result in the experiment with CP238, in the experiment on CP247, in the experiment with CP250, in the experiment on CP252, with CP256 and with CP260 was “inactive” throughout. The Potency result with CP262 and in the experiment with CP265 was “inactive” throughout.
